Holding throughout (experiment): NCI-60 one-dose screen, 48 h (100 = growth as untreated, 0 = no growth, -100 = all killed)
Holding throughout (details): 10 µM unless noted

In test [1] the test system is HCT-15 colon.
Test [2] relates to SNB-75 CNS.
Test [3] has as its system SNB-19 CNS.
The subject of test [4] is U251 CNS.
Test [5] concerns PC-3 prostate.
Test [6] relates to SK-MEL-5 melanoma.
For test [7], the system named is UACC-62 melanoma.
For test [8], the system named is LOX IMVI melanoma.
Test [9] concerns SK-MEL-28 melanoma.
In test [10] the test system is EKVX NSCLC.
Test [11] relates to SN12C renal.
Test [12] deals with UO-31 renal.
For test [13], the system named is ACHN renal.
Test [14] deals with CAKI-1 renal.
Test [15] has as its system A498 renal.
Test [16] relates to CCRF-CEM leukemia.
The subject of test [17] is MOLT-4 leukemia.
The test system of test [18] is SK-MEL-2 melanoma.
In test [19] the test system is TK-10 renal.

About 83,000 compounds went through this panel and 20% of them were active in at least one assay; those are over-represented in the sample as a whole.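 For each line, cells grew in 96-well plates with the test compound present at a single concentration for 48 hours.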 A number with no mark means an inactive call. The source made the active and inactive calls. How the source made its calls: active means growth percent below 10; inactive means the rest.

Consider `CN1CCN(CCCCCN=c2cc3c(=O)n(CCCCCN4CCN(C)CC4)c(=O)c4c(NCCCCCN5CCN(C)CC5)cc5c(O)n(CCCCCN6CCN(C)CC6)c(=O)c2c5c4-3)CC1`, for which the growth in test [1] was 107%; in test [2], -8.4% (active); in test [3] it was 3.84% (active); in test [4] it was 2.35% (active); in test [5] it was 12.6%; in [6], 44.3%. For the same compound, the growth was 21.9% in [7]; 1.9% (active) in test [8]; -34.8% (active) in test [9]; -11.4% (active) in [10]; 5.16% (active) in test [11]; 115% in test [12]. The growth in test [13] is 88.5%; in test [14] it was 102%; in test [15] it was 95.6%; in [16], 13.9%; in [17] it was 25.2%.

As to `COc1cc(/C=C2\CN(S(=O)(=O)c3ccc(C)cc3)C/C(=C\c3cc(CN4CCOCC4)c(O)c(OC)c3)C2=O)cc(CN2CCOCC2)c1O`, the growth in test [1] was -31.3% (active); in [2], 25.8%; in test [3] it was 12.9%; in test [4], 15.5%; in test [5], 2.79% (active); in test [6] it was -63.4% (active). Moreover, the growth is -45.8% (active) in test [7]; -49.3% (active) in test [8]; -33.2% (active) in [9]; 11.6% in [10]; -19.3% (active) in test [11]; -89.3% (active) in test [12]. Besides, the growth was -82.4% (active) in [13]; 9.3% (active) in [14]; 36.5% in test [15]; 8.78% (active) in [16]; 4.35% (active) in test [17].

Turning to `O=C1CNc2cc(Cl)ccc2N1`, the growth in test [1] is 109%; in test [2] it was 89.8%; in test [3], 107%; in test [4], 101%; in test [5], 104%; in test [6] it was 99.9%. Further, the growth in [7] is 101%; in test [8], 101%; in test [9] it was 107%; in test [10] it was 89.1%; in test [11], 103%; in test [12] it was 81.6%. Further, the growth in test [13] was 98.6%; in test [14], 97.8%; in test [15], 97.3%; in test [16], 93.3%; in test [17], 87.4%.

Consider `OC(c1cc(-c2cccc(Cl)c2)nc2ccccc12)C1CCCCN1` (stereo not given), for which the growth was -61.9% (active) in [1]; -5.41% (active) in test [2]; 18.1% in test [3]; -85.1% (active) in [4]; -26.2% (active) in test [5]; -67.5% (active) in test [6]. In addition, the growth is -41.2% (active) in [7]; -90.7% (active) in [8]; -94.2% (active) in [9]; -92% (active) in [18]; 47.3% in test [10]; -5.08% (active) in test [11]. Also, the growth in [12] is -44.8% (active); in test [19] it was -63.2% (active); in test [13] it was -0.726% (active); in test [14], -36.5% (active); in test [15], 56.3%; in test [16] it was -8.29% (active). The growth in [17] was -30.6% (active).

On to `Cc1cc2ccccn2c1C(=O)c1ccc(C(=O)c2ccccc2)cc1`, for which the growth in [1] is 85.5%; in [2] it was 93.5%; in test [3], 86.1%; in test [4] it was 86.2%; in [5] it was 85.2%; in test [6], 98.4%. For the same compound, the growth in test [7] was 75.1%; in test [8] it was 92.1%; in test [9], 89.7%; in [18], 15%; in [10], 91.8%; in [11], 94.5%. Also, the growth in test [12] was 62.5%; in test [19], 98.7%; in test [14] it was 106%; in test [16] it was 86.6%; in test [17], 78.4%.

With `O=C(CNc1ccc2c(c1)C(=O)c1ccccc1C2=O)Nc1ccc2c(c1)C(=O)c1ccccc1C2=O`, the growth was -81.5% (active) in test [1]; -51.4% (active) in test [2]; -29.9% (active) in [3]; -91.4% (active) in test [4]; -24.3% (active) in [5]; -98.1% (active) in test [6]. Further, the growth is -93.3% (active) in [7]; -91.7% (active) in test [8]; -75.1% (active) in test [9]; -74.4% (active) in test [18]; -18.5% (active) in test [10]; -87% (active) in test [11]. The growth in test [12] is -96.5% (active); in [13] it was -94.3% (active); in test [14], -80.8% (active); in test [15], 27.6%; in test [16] it was -11.6% (active); in test [17], -36.6% (active).

`COC(=O)[C@H](Cc1cnc[nH]1)NC(=O)[C@@H](NC(=O)Nc1cc(C(F)(F)F)cc(C(F)(F)F)c1)C(C)C`: the growth in [1] is 35.4% [100 µM]; in test [2], -95.3% [100 µM] (active); in test [3] it was -96.3% [100 µM] (active); in [4], -96.8% [100 µM] (active); in [5], -93.2% [100 µM] (active); in test [6], -91.5% [100 µM] (active). Moreover, the growth is -96.2% [100 µM] (active) in test [7]; -84.5% [100 µM] (active) in test [8]; -96.1% [100 µM] (active) in test [9]; -93% [100 µM] (active) in test [18]; -96.3% [100 µM] (active) in [11]; -21.7% [100 µM] (active) in [12]. The growth is -95% [100 µM] (active) in [19]; -58.3% [100 µM] (active) in test [13]; 40.9% [100 µM] in [14]; -87.8% [100 µM] (active) in [15]; -45.5% [100 µM] (active) in [17].

As to `CCOC(=O)C(Br)=P(c1ccccc1)(c1ccccc1)c1ccccc1`, the growth in test [1] is 102%; in test [2], 118%; in test [3], 114%; in test [4], 87.7%; in test [5] it was 99.9%; in test [6], 87.6%. Besides, the growth is 92.8% in test [7]; 101% in test [8]; 107% in test [9]; 98.8% in [18]; 104% in test [13]; 82.9% in [14]. Besides, the growth was 109% in [15], -40.7% (active) in [16] and 99.6% in test [17].

In the case of `CC1C(=O)NC2=Nc3ccccc3C(=O)NN21` (stereo not given), the growth in test [1] was 108%; in [2] it was 86.7%; in test [3] it was 107%; in test [4], 101%; in [5] it was 92.4%; in [6], 94.5%. For the same compound, the growth was 92.2% in [7]; 95.4% in test [8]; 120% in [9]; 96% in test [18]; 88.3% in [10]; 99.7% in test [11]. The growth in [12] is 64%; in test [13] it was 93.8%; in [14], 94.5%; in test [15], 116%; in test [16], 97.3%; in test [17], 94.3%.

For the origin of these results see PubChem BioAssay (NCI).
